Screening results deposited in PubChem by National Center for Advancing Translational Sciences (NCATS).
This is a sample that favours compounds with a hit; in the whole collection about 19% have one here.
DT40 TDP1 no CPT: qHTS for Inhibitors of human tyrosyl-DNA phosphodiesterase 1 (TDP1): qHTS in cells in absence of CPT. hit rate 15% among 420,000. AID 686978, 2013. Potency, µM (series often up to 46.2 µM), most hits filed as inhibitors. DT40 Tdp1-/- hTDP1 cells, no CPT, ATP luminescence, 48 h; also: nearly all actives have a fitted effect of over 55% in size
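No-CPT arm: Tdp1-/-;hTDP1 DT40 cells (400/well) plus compounds, incubated ≥48 hr at 37 °C. Readout CellTiter-Glo luminescence.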
HT1080-NT tox: kills 2HG-producing HT-1080-NT fibrosarcoma cells; HT-1080-NT fibrosarcoma viability, CellTiter-Glo ATP luminescence, 48 h; Potency, µM (doses to about 46.1 µM), most hits filed as cytotoxic; hit rate 1.6% among 360,000;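 also: NT is the 2HG producing partner of a matched IDH1 knockdown line; nearly all actives have a fitted effect of over 55% in size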
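Viability of the 2HG-overproducing fibrosarcoma line after 48 hours of compound exposure at 37 degrees C was determined by luminescence with CellTiter-Glo, and concentration-effect curves were then fitted and categorized.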
DT40 TDP1 CPT: DT40-hTDP1 cell growth loss with CPT; AID 686979; Potency, µM (doses to about 46.2 µM), most hits filed as inhibitors; hit rate 12% among 420,000; chicken DT40 Tdp1-/-;hTDP1 cells + 20 nM CPT, ATP luminescence, 48 h; also: nearly all actives have a fitted effect of over 55% in size
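Cell growth measured by CellTiter-Glo luminescence after a minimum 48 h, 37 C compound exposure with 20 nM CPT in Tdp1-knockout DT40 cells stably expressing hTDP1, seeded 400/well; qHTS titration format.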
IL1B secr inh: inhibitors of inflammasome signaling (IL-1 beta secretion) | THP-1 LPS/ATP IL-1B secretion, AlphaLISA, 16 h; stronger effect = lower value | activity change, % at 57.5 µM | hit rate 4.7% among 360,000 | AID 743279; in the data active = activity change below about -50%; inconclusive = mostly about -30% to -49%
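THP-1 cells pretreated 1 hr with compounds (up to 57.5 uM final), then stimulated with LPS (250 ng/mL final) plus ATP (1.25 mM final); secreted IL-1B measured by AlphaLISA after 16 hr, decreased signal indicating inhibition.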
ELG1 DNA repair: inhibitors of ELG1-dependent DNA repair in HEK293T cells; HEK293T ELG1-luciferase reporter, luminescence, 16 h; DNA damage induced by 5-fluorouridine; Potency, µM (series often up to 46.1 µM), actives largely listed as inhibitors; hit rate 2.3% among 330,000; also: nearly all actives have a fitted effect of over 55% in size
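Reporter activity after DNA damage by 5-fluorouridine is monitored. Compound-treated cells incubate 16 hr at 37 °C, then ONE-Glo is added for 30 min before luminescence reading.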
HT1080 IDH1KD tx: toxicity to HT-1080 IDH1 knockdown cells (counter line). HT-1080 IDH1 knockdown viability, ATP luminescence, 48 h. Potency, µM (titrated, usually from 46.1 µM), actives largely listed as cytotoxic. hit rate 2% among 360,000. AID 686971
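Cytotoxicity counter-line: IDH1KD HT-1080, 48 h, CellTiter-Glo. Curves classed by r2, magnitude and activity.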
Numbers stand for hits; n = inactive; u = inconclusive; x = no result given; [ ] = dose if it differs, or a comment. Unless noted, calls follow the shape of the dose curve; as a rule, active = well fitted curve in the direction sought with a large enough effect; inconclusive = small, poorly fitted or top-dose-only effect, or another doubt; inactive = no such curve, though single readings can be large; an effect the other way counts as inactive or inconclusive.

SMILES | DT40 TDP1 no CPT | HT1080-NT tox | DT40 TDP1 CPT | IL1B secr inh | ELG1 DNA repair | HT1080 IDH1KD tx
Cc1cccn2c(=O)nc(SCC(=O)Nc3ccc4c(c3)OCCO4)nc12 | n | n | n | n | n | n
Cc1noc(C)c1S(=O)(=O)N1CCC(C(=O)N2CCN(c3ccccc3)CC2)CC1 | u | x | n | x | x | x
CCCNC(=O)c1ccc(N2CCC3(CC2)CC(c2cccc(Br)c2)=NO3)c(NC(=O)c2cccc(C)c2)c1 | u | n | u | n | u | n
CCCc1cc(-c2nc(N)ncc2-c2csc(C)n2)c(O)cc1OC | u | n | u | n | u | n
Brc1ccc(-c2ccc(/C=N/Nc3nc(N4CCOCC4)nc(N4CCOCC4)n3)o2)cc1 | 10µM | n | u | u | 5.8µM | n
Cc1ccc(C)c(S(=O)(=O)NCCc2csc(-c3ccc(Cl)cc3)n2)c1 | 16µM | x | 29µM | x | x | x
COc1cc(OC)nc(Oc2cccc(C(F)(F)F)c2)n1 | n | n | n | n | n | n
CCCc1cc(-c2nc(N)ncc2-c2ccc3c(c2)OCCCO3)c(O)cc1OC | 25.9µM | n | u | u | u | u
Cn1c(=O)cnc2cnc(OCc3ccccc3)nc21 | n | x | n | x | x | x
CCc1c(C)nc2ncnn2c1Nc1ccccc1C | u | n | u | n | n | n
O=C(CCc1nnc(CCC2CCCCC2)o1)NCCc1cccnc1 | n | n | n | n | n | n
Cc1nn(C)c(C)c1NS(=O)(=O)c1cccc(Br)c1 | u | n | n | n | n | n
O=NN(CC(=O)NNc1ccccc1)CC(=O)NNc1ccccc1 | n | u | n | n | x | u
CCCC(=O)c1ccc(N2CCCCCC2)c(F)c1 | 23µM | n | u | n | u | n[9.24 µM]
Cn1ccnc1CN1CCCCC1C(=O)Nc1ccc(Oc2cccnc2)cc1 (stereo not given) | 23.1µM | u | 14.6µM | n | n | u
CCOc1cc(-c2sc(Nc3ccc(CC)cc3)n[n+]2-c2ccccc2)ccc1OC | 18µM | n | 16µM | n | u | n
Fc1ccc(Nc2cccc3nccnc23)cc1 | n | n | n | n | u | n
Cn1cccc1/C=N/N1CCN(Cc2ccccc2Cl)CC1 | 2.6µM | n | n | n | n | n
O=C(NCc1ccccc1)c1c(Cl)nc(Cl)c(Cl)c1Cl | 18µM | 10µM | u | -107 | u | 7.3µM
CC1=C(C(=O)N2CCCCCC2)CC(CC(=O)NC2CCCCC2)C(=O)N1Cc1ccc(C(C)(C)C)cc1 (stereo not given) | 21µM | n | 15µM | -73 | x | n
Clc1ccc(NCn2cncn2)nc1 | n | n | 23µM | n | n | n
COc1ccc(NC(=O)CN2CCC(C)CC2)cc1 | n | n | n | n | u | n
CC(NS(=O)(=O)c1ccc2c(c1)c(=O)n(C)c(=O)n2C)C(=O)NC1CCCCC1 (stereo not given) | n | n | n | n | n | n
Cc1ccc(CSc2nnc3[nH]c(=O)cc(C)n23)cc1 | n | x | n | x | x | x
CC1(C(=O)Nc2ccc3ccccc3c2)CCC(=O)N1CCOc1ccccc1 (stereo not given) | n | n | n | n | x | n
SMILES | DT40 TDP1 no CPT | HT1080-NT tox | DT40 TDP1 CPT | IL1B secr inh | ELG1 DNA repair | HT1080 IDH1KD tx
O=[N+]([O-])c1cc(S(=O)(=O)N2CCCC2)ccc1NN=C1CCCCC1 | n | n | n | n | n | n
Cc1ccccc1NC(=S)NC(NC(=O)COc1ccccc1)C(Cl)(Cl)Cl (stereo not given) | u | n | u | n | n | n
Cc1nc2ccccc2n1CCc1nc2c3ccccc3nc(SCc3ccc(F)cc3)n2n1 | n | x | n | x | x | x
CC1CCCC(C)N1/N=C/c1ccc(O)c(O)c1 (stereo not given) | 23µM | n | n | n | n | n
O=C(Nc1ccc(N2CCCC2)c(Cl)c1)c1ccccc1F | u | n | n | -50 | x | n
CCCOc1ccc(-c2c(C(=O)N/N=C/c3ccc(OCC)cc3)nnn2-c2nonc2N)cc1 | n | n | n | n | u | n
Cc1ccccc1-c1nc(CN2CCC(C(=O)NCCCN3CCCC(C)C3)CC2)c(C)o1 (stereo not given) | u | 18µM | u | x | n | 9.2µM
Cc1cccc(C)c1NC(=O)CCCN1C(=O)CCn2nc(-c3cn(C)c4ccccc34)cc21 | 13µM | x | u | x | x | x
O=S(=O)(Nc1ncnc2sc3c(c12)CCC3)c1cc(F)ccc1F | n | n | n | n | n | n
CCOc1ccc(NC(=O)c2ccc(F)c(S(=O)(=O)N(CC)Cc3ccccc3)c2)cc1 | 21µM | x | 15µM | x | x | x
Clc1ccccc1/C=C/C=N/Nc1nc(N2CCOCC2)nc(N2CCOCC2)n1 | 23.1µM | n | 23.1µM | n | u | n
CCOC(=O)Cn1c(=O)c2c(nc(N3CCOCC3)n2C)n(C)c1=O | n | n | n | n | n | n
COc1ccc(N2C(=O)CC2(C#N)c2ccc(OCc3ccccc3)cc2)cc1 (stereo not given) | n | n | n | n | n | n
CC(C)NS(=O)(=O)c1ccc(CCC(=O)N2CCCC2)cc1 | n | n | n | n | n | n
CCOC(=O)c1ccc(NC(=O)CNNC(=O)COc2ccccc2C)cc1 | u | n | n | n | n | n
Cc1c(C(=O)OC2CCCCCC2)[nH]c2c1C(=O)CC(c1ccc(Cl)cc1)C2 (stereo not given) | n | x | n | x | x | x
